About 21,000 targets were measured; listed, in parts, are those with the largest changes and a random draw of the rest.
Compound: CC1Cc2ccccc2N1C(=O)C1CCCN(C1)C(=O)CCl (mixture of isomers) [TRIM25 ligand 11 (diastereomer mixture)]
Assay: probe-labelled cysteine peptide fold change vs DMSO (competition) (log2 fold change); higher = less target engagement (more negative = stronger competition)
Conditions: 10 µM; THP-1; incubation time: 4 h
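Further: competitive chemoproteomic profiling in live THP-1 cells with an iodoacetamide desthiobiotin (IA-DTB) probe, comparing probe-labelled peptide intensities in compound-treated cells against DMSO-treated controls.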

UniProt Q9Y4E6, sequence (Q9Y4E6 whole entry, looked up): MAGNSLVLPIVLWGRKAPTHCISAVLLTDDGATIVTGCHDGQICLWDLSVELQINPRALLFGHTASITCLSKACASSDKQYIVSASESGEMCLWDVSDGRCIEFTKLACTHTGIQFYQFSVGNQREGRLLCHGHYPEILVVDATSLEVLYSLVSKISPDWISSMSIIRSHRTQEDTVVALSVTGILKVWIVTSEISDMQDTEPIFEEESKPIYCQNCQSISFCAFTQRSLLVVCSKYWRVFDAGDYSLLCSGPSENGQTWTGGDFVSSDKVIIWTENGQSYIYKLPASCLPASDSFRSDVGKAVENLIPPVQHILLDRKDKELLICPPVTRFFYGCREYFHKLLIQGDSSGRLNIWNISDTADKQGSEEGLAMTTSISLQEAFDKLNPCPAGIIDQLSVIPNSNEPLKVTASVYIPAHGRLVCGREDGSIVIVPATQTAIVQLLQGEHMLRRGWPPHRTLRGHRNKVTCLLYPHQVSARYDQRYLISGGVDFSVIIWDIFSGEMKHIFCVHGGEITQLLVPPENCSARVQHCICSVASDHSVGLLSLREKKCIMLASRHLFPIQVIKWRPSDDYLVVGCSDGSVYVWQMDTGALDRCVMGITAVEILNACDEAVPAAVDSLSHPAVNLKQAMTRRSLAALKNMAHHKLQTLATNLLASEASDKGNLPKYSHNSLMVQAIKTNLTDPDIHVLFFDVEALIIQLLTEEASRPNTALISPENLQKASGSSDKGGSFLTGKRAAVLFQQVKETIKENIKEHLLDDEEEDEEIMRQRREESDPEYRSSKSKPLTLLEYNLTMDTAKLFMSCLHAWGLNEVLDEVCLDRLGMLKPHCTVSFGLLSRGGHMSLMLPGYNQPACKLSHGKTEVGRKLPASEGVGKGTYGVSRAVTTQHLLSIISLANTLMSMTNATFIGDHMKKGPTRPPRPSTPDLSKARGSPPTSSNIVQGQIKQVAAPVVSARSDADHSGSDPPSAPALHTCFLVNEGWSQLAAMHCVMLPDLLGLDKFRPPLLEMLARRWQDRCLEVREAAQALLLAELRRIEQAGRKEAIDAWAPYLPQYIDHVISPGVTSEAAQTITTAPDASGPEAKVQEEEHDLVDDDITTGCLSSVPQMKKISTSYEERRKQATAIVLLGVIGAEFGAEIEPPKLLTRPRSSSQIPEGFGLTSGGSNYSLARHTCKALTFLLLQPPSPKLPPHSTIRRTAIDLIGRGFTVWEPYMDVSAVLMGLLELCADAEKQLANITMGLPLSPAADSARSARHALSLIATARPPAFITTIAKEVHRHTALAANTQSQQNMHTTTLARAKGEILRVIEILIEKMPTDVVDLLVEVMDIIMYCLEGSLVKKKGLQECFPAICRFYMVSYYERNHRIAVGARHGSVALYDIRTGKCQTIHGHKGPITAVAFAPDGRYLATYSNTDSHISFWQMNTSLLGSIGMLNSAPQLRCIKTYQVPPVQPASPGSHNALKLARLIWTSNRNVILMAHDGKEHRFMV
UniProt O95071, sequence (O95071 whole entry, looked up): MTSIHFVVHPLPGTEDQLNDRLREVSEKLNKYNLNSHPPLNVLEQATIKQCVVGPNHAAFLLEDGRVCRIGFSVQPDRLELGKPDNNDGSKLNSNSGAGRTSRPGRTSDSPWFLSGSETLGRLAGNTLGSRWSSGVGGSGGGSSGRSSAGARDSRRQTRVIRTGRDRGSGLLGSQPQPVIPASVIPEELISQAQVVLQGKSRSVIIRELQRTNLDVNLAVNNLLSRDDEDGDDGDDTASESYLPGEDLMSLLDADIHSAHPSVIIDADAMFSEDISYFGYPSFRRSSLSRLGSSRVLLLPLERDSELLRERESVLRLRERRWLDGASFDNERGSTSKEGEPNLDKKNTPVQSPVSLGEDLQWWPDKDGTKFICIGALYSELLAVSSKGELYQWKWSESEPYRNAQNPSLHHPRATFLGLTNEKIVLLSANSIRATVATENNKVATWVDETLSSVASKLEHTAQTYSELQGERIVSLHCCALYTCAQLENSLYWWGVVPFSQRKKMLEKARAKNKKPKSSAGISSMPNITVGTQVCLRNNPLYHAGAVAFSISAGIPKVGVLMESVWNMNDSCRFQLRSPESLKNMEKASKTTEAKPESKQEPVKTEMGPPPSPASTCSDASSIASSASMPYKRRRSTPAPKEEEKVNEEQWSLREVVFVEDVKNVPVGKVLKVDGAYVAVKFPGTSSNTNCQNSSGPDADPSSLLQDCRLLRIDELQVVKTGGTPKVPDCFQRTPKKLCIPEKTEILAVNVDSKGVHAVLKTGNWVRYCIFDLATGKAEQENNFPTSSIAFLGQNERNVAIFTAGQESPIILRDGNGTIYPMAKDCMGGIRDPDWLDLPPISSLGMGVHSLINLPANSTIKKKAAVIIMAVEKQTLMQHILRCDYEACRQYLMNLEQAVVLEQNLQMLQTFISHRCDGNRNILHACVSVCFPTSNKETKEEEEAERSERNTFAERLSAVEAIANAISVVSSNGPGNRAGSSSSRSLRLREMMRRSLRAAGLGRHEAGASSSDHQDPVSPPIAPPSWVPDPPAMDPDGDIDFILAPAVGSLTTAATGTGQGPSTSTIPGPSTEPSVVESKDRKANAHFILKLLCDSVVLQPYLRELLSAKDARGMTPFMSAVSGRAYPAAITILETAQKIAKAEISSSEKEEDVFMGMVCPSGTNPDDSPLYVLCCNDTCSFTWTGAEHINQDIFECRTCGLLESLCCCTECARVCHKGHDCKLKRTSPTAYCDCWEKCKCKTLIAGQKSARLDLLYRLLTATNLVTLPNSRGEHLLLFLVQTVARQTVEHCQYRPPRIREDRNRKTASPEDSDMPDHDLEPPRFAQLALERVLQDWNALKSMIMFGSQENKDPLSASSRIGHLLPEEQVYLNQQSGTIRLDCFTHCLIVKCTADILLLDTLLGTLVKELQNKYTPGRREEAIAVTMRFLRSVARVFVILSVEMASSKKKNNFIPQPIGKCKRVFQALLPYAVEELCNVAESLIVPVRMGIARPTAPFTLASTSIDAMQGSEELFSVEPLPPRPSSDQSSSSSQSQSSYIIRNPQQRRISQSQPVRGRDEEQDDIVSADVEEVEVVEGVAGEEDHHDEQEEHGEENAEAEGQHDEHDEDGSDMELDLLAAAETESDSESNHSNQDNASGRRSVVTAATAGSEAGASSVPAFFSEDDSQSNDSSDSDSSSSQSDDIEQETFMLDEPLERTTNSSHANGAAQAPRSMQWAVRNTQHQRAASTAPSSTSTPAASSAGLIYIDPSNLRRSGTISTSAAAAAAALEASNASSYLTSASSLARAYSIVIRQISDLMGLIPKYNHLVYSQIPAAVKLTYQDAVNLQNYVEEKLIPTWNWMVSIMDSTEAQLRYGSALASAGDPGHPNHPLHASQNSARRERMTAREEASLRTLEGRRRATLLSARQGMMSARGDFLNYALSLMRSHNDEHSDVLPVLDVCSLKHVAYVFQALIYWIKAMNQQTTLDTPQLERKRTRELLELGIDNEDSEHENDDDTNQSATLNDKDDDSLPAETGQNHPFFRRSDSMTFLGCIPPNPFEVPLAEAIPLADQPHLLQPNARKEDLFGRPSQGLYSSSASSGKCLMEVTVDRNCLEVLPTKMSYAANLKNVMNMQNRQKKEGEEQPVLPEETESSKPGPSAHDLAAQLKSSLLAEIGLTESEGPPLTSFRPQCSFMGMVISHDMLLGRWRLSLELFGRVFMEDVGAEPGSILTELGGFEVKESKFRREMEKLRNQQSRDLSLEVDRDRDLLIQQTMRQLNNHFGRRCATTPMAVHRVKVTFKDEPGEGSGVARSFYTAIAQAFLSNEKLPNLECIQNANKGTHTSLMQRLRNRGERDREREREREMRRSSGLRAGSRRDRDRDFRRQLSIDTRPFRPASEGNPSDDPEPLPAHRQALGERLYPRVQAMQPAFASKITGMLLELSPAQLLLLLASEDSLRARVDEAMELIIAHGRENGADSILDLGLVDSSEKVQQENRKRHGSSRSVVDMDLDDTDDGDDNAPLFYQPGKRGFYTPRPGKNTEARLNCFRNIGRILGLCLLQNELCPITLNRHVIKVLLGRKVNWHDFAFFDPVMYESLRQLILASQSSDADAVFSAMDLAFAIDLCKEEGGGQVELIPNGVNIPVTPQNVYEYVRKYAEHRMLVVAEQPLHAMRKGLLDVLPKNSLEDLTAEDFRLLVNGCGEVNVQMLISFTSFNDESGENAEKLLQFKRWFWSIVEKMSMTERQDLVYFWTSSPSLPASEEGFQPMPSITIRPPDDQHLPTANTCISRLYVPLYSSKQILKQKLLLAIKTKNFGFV
UniProt Q9C0H2, sequence (Q9C0H2 whole entry): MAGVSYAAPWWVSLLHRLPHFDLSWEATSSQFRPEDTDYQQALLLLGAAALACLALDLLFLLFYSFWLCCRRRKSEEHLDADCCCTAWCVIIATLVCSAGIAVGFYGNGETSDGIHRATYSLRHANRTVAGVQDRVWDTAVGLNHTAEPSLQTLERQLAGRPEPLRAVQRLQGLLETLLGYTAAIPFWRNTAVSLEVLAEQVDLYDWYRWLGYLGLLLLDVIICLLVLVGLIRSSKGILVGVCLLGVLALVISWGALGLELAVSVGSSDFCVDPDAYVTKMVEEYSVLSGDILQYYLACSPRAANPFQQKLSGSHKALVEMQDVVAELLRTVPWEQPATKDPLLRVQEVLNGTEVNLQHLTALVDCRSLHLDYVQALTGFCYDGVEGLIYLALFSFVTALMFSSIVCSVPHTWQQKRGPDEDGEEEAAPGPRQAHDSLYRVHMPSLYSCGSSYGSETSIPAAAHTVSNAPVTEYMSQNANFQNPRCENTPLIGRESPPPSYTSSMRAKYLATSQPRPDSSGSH
UniProt P51965, sequence (P51965 whole entry, looked up): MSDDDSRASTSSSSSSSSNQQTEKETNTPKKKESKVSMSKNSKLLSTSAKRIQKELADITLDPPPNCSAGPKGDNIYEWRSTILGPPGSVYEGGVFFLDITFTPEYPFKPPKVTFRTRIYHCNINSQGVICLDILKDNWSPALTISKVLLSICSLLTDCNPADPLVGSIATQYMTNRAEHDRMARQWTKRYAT

Target	probe-labelled cysteine peptide fold change
VPS29_Q9UBQ0_36+41_IQHILCTGNLCTK (UniProt Q9UBQ0)	0.0402
VPS39_Q96JC1_681_LICDFPFDGLLEER (UniProt Q96JC1)	0.145
TXNRD1_Q16881_577_IICNTK (UniProt Q16881)	0.634
WDR11_Q9BZH6_411_NSSSGVSPLYSPVSFCGIPVGVLQNK (UniProt Q9BZH6)	-0.0944
TUBA1B_P68363_213_SKLEFSIYPAPQVSTAVVEPYNSILTTHTTLEHSDCAFMVDNEAIYDICRR<|>TUBA4A_P68366_213_SKLEFSIYPAPQVSTAVVEPYNSILTTHTTLEHSDCAFMVDNEAIYDICRR<|>TUBA1A_Q9BQE3_213_SKLEFSIYPAPQVSTAVVEPYNSILTTHTTLEHSDCAFMVDNEAIYDICRR (UniProt Q9BQE3+P68366+P68363)	0.181
TTF2_Q9UNY4_50_ATDIPVSHCLLHEDFVVELQGLLLPQDK (UniProt Q9UNY4)	0.0771
TXNRD2_Q9NNW7_523_SGLDPTVTGCUG (UniProt Q9NNW7)	-0.465
UNK_Q9C0B0_100_YDEATGLCPEGDECPFLHR (UniProt Q9C0B0)	0.613
UBE2O_Q9C0C9_598_VQSCPDPAVYGVVQSGDHIGR (UniProt Q9C0C9)	-0.0239
UBE2E1_P51965_131_IYHCNINSQGVICLDILK (UniProt P51965)	0.0832
VPS37A_Q8NEZ2_375_TICHCR (UniProt Q8NEZ2)	0.905
VEZF1_Q14119_327_TCMSEETSNQK (UniProt Q14119)	-0.186
WDR7_Q9Y4E6_326_ELLICPPVTR (UniProt Q9Y4E6)	0.0845
VRK3_Q8IV63_128_TSCSPQK (UniProt Q8IV63)	0.0233
TTYH3_Q9C0H2_486_CENTPLIGR (UniProt Q9C0H2)	-0.0936
UBR5_O95071_1382+1386_LDCFTHCLIVK (UniProt O95071)	0.374
TXNIP_Q9H3M7_49_ILACGVAK (UniProt Q9H3M7)	0.365
TYW1B_Q6NUM6_581_ELVDLIPEYEIACEHEHSNCLLIAHR (UniProt Q6NUM6)	0.268
TTC27_Q6P3X3_514_ETPSLYCLLGDVLGDHSCYDK (UniProt Q6P3X3)	-0.201
UBA7_P41226_223_DGDLVTFSGIEGMVELNDCDPR (UniProt P41226)	0.000986
USP4_Q13107_7_AEGGGCR (UniProt Q13107)	0.644
TRMT1_Q9NXH9_376_FSAACGPPVTPECEHCGQR (UniProt Q9NXH9)	0.157
VPS72_Q15906_163_GPHCERPLTQEELLR (UniProt Q15906)	0.0992
UBR7_Q8N806_99+101_CDCGNSK (UniProt Q8N806)	-0.0898

Same assay, conditions: 50 µM; THP-1; incubation time: 4 h

Target	probe-labelled cysteine peptide fold change
TTLL12_Q14166_418_WGEDNHWICK (UniProt Q14166)	0.0468
TYK2_P29597_1140_CPCEVYHLMK (UniProt P29597)	-0.214
USP34_Q70CQ2_2033_CQVADMK (UniProt Q70CQ2)	0.0671
URB2_Q14146_1380_LHNVLFSILQCHPK (UniProt Q14146)	0.859
VCPIP1_Q96JH7_940_HCTFPHLPGK (UniProt Q96JH7)	0.0163
TUBG1_P23258_316_QTNHCYIAILNIIQGEVDPTQVHK<|>TUBG2_Q9NRH3_316_QTNHCYIAILNIIQGEVDPTQVHK (UniProt Q9NRH3+P23258)	-0.013
TTF2_Q9UNY4_1118_FVCEGTVEEK (UniProt Q9UNY4)	-0.00382
WAPL_Q7Z5K2_891_ALQHCEELIQQYNR (UniProt Q7Z5K2)	0.496
WWP2_O00308_186_HQPPSTNCFGGR (UniProt O00308)	-0.168
WDR26_Q9H7D7_238_CELTPLK (UniProt Q9H7D7)	-0.0732
WDHD1_O75717_781_CVELADLMTQNAVNLAIK (UniProt O75717)	0.0632
UBE2T_Q9NPD8_86_ICLDVLK (UniProt Q9NPD8)	0.103
TUBGCP3_Q96CW5_388_TLAALVDHCQGRK (UniProt Q96CW5)	-0.0586
TRPM7_Q96QT4_1426_DQETVCSK (UniProt Q96QT4)	-0.219
WT1_P19544_385_HTGVKPFQCK (UniProt P19544)	-0.103
UBR4_Q5T4S7_4146_QAACTIVEALATIPSR (UniProt Q5T4S7)	-0.0346
VPS29_Q9UBQ0_36+41_IQHILCTGNLCTK (UniProt Q9UBQ0)	-0.0827
VPS39_Q96JC1_681_LICDFPFDGLLEER (UniProt Q96JC1)	0.086
TXNRD1_Q16881_577_IICNTK (UniProt Q16881)	0.851
WDR11_Q9BZH6_411_NSSSGVSPLYSPVSFCGIPVGVLQNK (UniProt Q9BZH6)	-0.0348

Target	probe-labelled cysteine peptide fold change
TUBA1B_P68363_213_SKLEFSIYPAPQVSTAVVEPYNSILTTHTTLEHSDCAFMVDNEAIYDICRR<|>TUBA4A_P68366_213_SKLEFSIYPAPQVSTAVVEPYNSILTTHTTLEHSDCAFMVDNEAIYDICRR<|>TUBA1A_Q9BQE3_213_SKLEFSIYPAPQVSTAVVEPYNSILTTHTTLEHSDCAFMVDNEAIYDICRR (UniProt Q9BQE3+P68366+P68363)	-0.0591
TTF2_Q9UNY4_50_ATDIPVSHCLLHEDFVVELQGLLLPQDK (UniProt Q9UNY4)	0.271
TXNRD2_Q9NNW7_523_SGLDPTVTGCUG (UniProt Q9NNW7)	-2
UNK_Q9C0B0_100_YDEATGLCPEGDECPFLHR (UniProt Q9C0B0)	0.284
UBE2O_Q9C0C9_598_VQSCPDPAVYGVVQSGDHIGR (UniProt Q9C0C9)	-0.0974
UBE2E1_P51965_131_IYHCNINSQGVICLDILK (UniProt P51965)	0.188
VPS37A_Q8NEZ2_375_TICHCR (UniProt Q8NEZ2)	0.772
VEZF1_Q14119_327_TCMSEETSNQK (UniProt Q14119)	-0.42
WDR7_Q9Y4E6_326_ELLICPPVTR (UniProt Q9Y4E6)	0.185
VRK3_Q8IV63_128_TSCSPQK (UniProt Q8IV63)	-0.142
TTYH3_Q9C0H2_486_CENTPLIGR (UniProt Q9C0H2)	-0.00547
UBR5_O95071_1382+1386_LDCFTHCLIVK (UniProt O95071)	0.564
TXNIP_Q9H3M7_49_ILACGVAK (UniProt Q9H3M7)	0.565
TYW1B_Q6NUM6_581_ELVDLIPEYEIACEHEHSNCLLIAHR (UniProt Q6NUM6)	0.256
TTC27_Q6P3X3_514_ETPSLYCLLGDVLGDHSCYDK (UniProt Q6P3X3)	-0.392
UBA7_P41226_223_DGDLVTFSGIEGMVELNDCDPR (UniProt P41226)	0.0382
USP4_Q13107_7_AEGGGCR (UniProt Q13107)	0.609
TRMT1_Q9NXH9_376_FSAACGPPVTPECEHCGQR (UniProt Q9NXH9)	0.015
VPS72_Q15906_163_GPHCERPLTQEELLR (UniProt Q15906)	-0.085
UBR7_Q8N806_99+101_CDCGNSK (UniProt Q8N806)	-0.168

Reference: the supplement of paper PMC12067093, “Discovery and optimisation of a covalent ligand for TRIM25 and its application to targeted protein ubiquitination” (Chemical Science, 2025)
